Measured values from PubChem BioAssay (NCI).
Where “and” joins values, the source holds several entries; their conditions need not be identical. Identical values can stand only once. The panel holds about 83,000 compounds, 20% with a hit somewhere; the sample as a whole holds those more often.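 Growth was measured after 48 h exposure to one concentration of compound in 96-well plates. Values under 10 count as active.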 Calls of active or inactive are those of the source.

How the values were obtained:
Assay in all cases: NCI-60 one-dose screen, 48 h (100 = growth as untreated, 0 = no growth, -100 = all killed)
Conditions in all cases: 10 µM unless noted
HCT-15 colon = tested on: HCT-15 colon
HT29 colon = tested on: HT29 colon
SNB-75 CNS = tested on: SNB-75 CNS
SNB-19 CNS = tested on: SNB-19 CNS
U251 CNS = tested on: U251 CNS
PC-3 prostate = tested on: PC-3 prostate
SK-MEL-5 melanoma = tested on: SK-MEL-5 melanoma
UACC-62 melanoma = tested on: UACC-62 melanoma
LOX IMVI melanoma = tested on: LOX IMVI melanoma
SK-MEL-28 melanoma = tested on: SK-MEL-28 melanoma

Measured: growth

C=C(C)[C@@H]1CC[C@]2(C(=O)O)CC[C@]3(C)[C@H](CC[C@@H]4[C@@]5(C)CCC(N)C(C)(C)[C@@H]5CC[C@]43C)[C@@H]12 (stereo not given in full)
active: HT29 colon -13.6% | U251 CNS 5.5% | UACC-62 melanoma -51.7% | LOX IMVI melanoma -51.1% | SK-MEL-28 melanoma -70.2%
inactive: HCT-15 colon 29.4% | SNB-75 CNS 95.8% | SNB-19 CNS 28.1% | PC-3 prostate 66.5% | SK-MEL-5 melanoma 61%

COc1cc(Nc2nc3ccccc3cc2C(=O)Nc2ccc(F)c(F)c2)cc(OC)c1OC
inactive: HCT-15 colon 13.5% | HT29 colon 28.5% | SNB-75 CNS 45.4% | SNB-19 CNS 25.3% | U251 CNS 19.1% | PC-3 prostate 10.7% | SK-MEL-5 melanoma 13.8% | UACC-62 melanoma 12.9% | LOX IMVI melanoma 17.6% | SK-MEL-28 melanoma 35.7%

O=C(N=Nc1c(O)[nH]c2ccccc12)Nc1ccc(Br)cc1
inactive: HCT-15 colon 77% | HT29 colon 97.6% | SNB-75 CNS 105% | SNB-19 CNS 96.5% | U251 CNS 101% | PC-3 prostate 91.9% | SK-MEL-5 melanoma 81.9% | UACC-62 melanoma 79.3% | LOX IMVI melanoma 78% | SK-MEL-28 melanoma 89.3%

Nc1c(C(=O)Nc2ccncc2)sc2nc3c(cc12)CCCCCCCC3
active: HCT-15 colon -82.2% | HT29 colon -92.6% | SNB-75 CNS -96.2% | SNB-19 CNS -77.1% | U251 CNS -89.2% | PC-3 prostate -18.9% | SK-MEL-5 melanoma -96.1% | UACC-62 melanoma -94.9% | LOX IMVI melanoma -84.7% | SK-MEL-28 melanoma -91.4%

OB(O)c1ccsc1-c1nc2ccc3[nH]ncc3c2c2c1CCCC2
inactive: HCT-15 colon 31.3% | HT29 colon 45.9% | SNB-75 CNS 35.2% | SNB-19 CNS 76.1% | U251 CNS 65.9% | PC-3 prostate 69.4% | SK-MEL-5 melanoma 57.6% | UACC-62 melanoma 45.2% | LOX IMVI melanoma 41.1% | SK-MEL-28 melanoma 72.8%

Cc1ccc(-c2nc3nc(-c4ccc(Cl)cc4)nc(N4CCCNCC4)c3o2)cc1
active: HCT-15 colon -81.5% | HT29 colon -82.4% | SNB-75 CNS -10.4% | SNB-19 CNS -89.7% | U251 CNS -86.9% | PC-3 prostate -79.8% | LOX IMVI melanoma -83.2%
inactive: SK-MEL-5 melanoma 92.8% | UACC-62 melanoma 95.6% | SK-MEL-28 melanoma 108%

CCN(c1cc(-c2ccc(CN3CCC(/C=C/S(=O)(=O)c4ccccc4)CC3)cc2)cc(C(=O)NCc2c(C)cc(C)[nH]c2=O)c1C)C1CCOCC1
inactive: HCT-15 colon 54.8% | HT29 colon 21.2% | SNB-75 CNS 37.5% | SNB-19 CNS 80.1% | U251 CNS 66.9% | PC-3 prostate 53.7% | SK-MEL-5 melanoma 71.9% | UACC-62 melanoma 76.6% | LOX IMVI melanoma 68.9% | SK-MEL-28 melanoma 97.9%

CCN(CC)CCOc1ccc(/C(=C(\Cl)c2ccccc2)c2ccccc2)cc1
active: HCT-15 colon -1.24% and 0.736% | HT29 colon -46.7% and 7.7% | SK-MEL-5 melanoma -97.4% and -99.3% | UACC-62 melanoma -54.2% and 9.63% | SK-MEL-28 melanoma -28% and -41.1%
inactive: SNB-75 CNS 27.2% and 31.5% | SNB-19 CNS 52.4% and 86.6% | U251 CNS 23.1% and 72.8% | PC-3 prostate 49.1% and 91.3%
-42.7% (active) and 85.4% (inactive): LOX IMVI melanoma

Cn1cc2c(=O)nc3c(-c4nc5ccccc5[nH]4)n[nH]n3c2n1
inactive: HCT-15 colon 80.1% | HT29 colon 89.7% | SNB-75 CNS 93.4% | SNB-19 CNS 95.8% | U251 CNS 89.6% | PC-3 prostate 67.1% | SK-MEL-5 melanoma 53.1% | UACC-62 melanoma 70.6% | LOX IMVI melanoma 72.5% | SK-MEL-28 melanoma 82.5%

Cc1ccc(S(=O)(=O)Nc2cc(Sc3ccccc3)c(O)c3ccccc23)cc1
active: LOX IMVI melanoma 2.72%
inactive: HCT-15 colon 91.9% | HT29 colon 120% | SNB-75 CNS 98.4% | SNB-19 CNS 105% | U251 CNS 16.1% | PC-3 prostate 34.6% | SK-MEL-5 melanoma 41.8% | UACC-62 melanoma 42.9% | SK-MEL-28 melanoma 84.8%

Cc1ccc2c(c1)C(C)Cc1c(ncnc1-n1cnc3cc(C)ccc31)N2C (stereo not given)
inactive: HCT-15 colon 12.3% | SNB-75 CNS 60.3% | SNB-19 CNS 37.8% | PC-3 prostate 24.5% | UACC-62 melanoma 30.6% | LOX IMVI melanoma 25.7% | SK-MEL-28 melanoma 53.1%
active: HT29 colon -10.3% | U251 CNS 6.82% | SK-MEL-5 melanoma -24.2%

Cc1ccc(-c2nc3nc(-c4ccccc4)nc(N4CCCNCC4)c3o2)cc1
inactive: SNB-19 CNS 25.9%
active: HCT-15 colon -81.5% | HT29 colon -86.1% | SNB-75 CNS -59.8% | U251 CNS -84.9% | PC-3 prostate -88.9% | SK-MEL-5 melanoma -57.3% | UACC-62 melanoma -81.4% | LOX IMVI melanoma -89.8% | SK-MEL-28 melanoma -89.3%

Cn1ccnc1CN1CCSC(C(=O)Nc2ccccc2)C1 (stereo not given)
inactive: HCT-15 colon 95.4% | HT29 colon 95.1% | SNB-75 CNS 79.5% | SNB-19 CNS 93% | U251 CNS 93.1% | PC-3 prostate 92.3% | SK-MEL-5 melanoma 95.4% | UACC-62 melanoma 87.7% | LOX IMVI melanoma 98.7% | SK-MEL-28 melanoma 100%

COc1ccc(/C=C2/C(=O)N=C3N2NC(c2ccccc2)=CN3c2ccccc2)cc1
inactive: HCT-15 colon 109% | HT29 colon 109% | SNB-75 CNS 98.1% | SNB-19 CNS 97.7% | U251 CNS 99.4% | PC-3 prostate 96.1% | SK-MEL-5 melanoma 97.4% | UACC-62 melanoma 94.2% | LOX IMVI melanoma 87.8% | SK-MEL-28 melanoma 108%

CC1=C2[C@@H](CC1)[C@]1(C)O[C@@](C3CC3)(C[C@H]1OC(=O)CO)[C@H]2OC(=O)/C=C/c1ccccc1
inactive: HCT-15 colon 97% | HT29 colon 89.5% | SNB-75 CNS 88.2% | SNB-19 CNS 90% | U251 CNS 88.3% | PC-3 prostate 68% | SK-MEL-5 melanoma 92.9% | UACC-62 melanoma 73.1% | LOX IMVI melanoma 84% | SK-MEL-28 melanoma 107%

O/N=C(/c1ccccc1)c1ccc2c3c(cccc13)CC2
inactive: HCT-15 colon 84.7% and 77.3% | HT29 colon 97.5% and 86.4% | SNB-75 CNS 74.8% and 58.4% | SNB-19 CNS 98.5% and 94.1% | U251 CNS 90.1% and 89.3% | PC-3 prostate 80% and 77.5% | SK-MEL-5 melanoma 98.1% and 91.1% | UACC-62 melanoma 84.6% and 74.7% | LOX IMVI melanoma 89.6% and 89.1% | SK-MEL-28 melanoma 92.8% and 87.5%

CC[C@@H]1NC(=O)[C@H]([C@H](O)[C@H](C)C/C=C/c2ccc(CN3C(=O)C(C)=C(C)C3=O)cc2)N(C)C(=O)[C@H](C(C)C)N(C)C(=O)[C@H](CC(C)C)N(C)C(=O)[C@H](CC(C)C)N(C)C(=O)[C@@H](C)NC(=O)[C@H](C)NC(=O)[C@H](CC(C)C)N(C)C(=O)[C@H](C(C)C)NC(=O)[C@H](CC(C)C)N(C)C(=O)CN(C)C1=O
inactive: HCT-15 colon 67.8% | HT29 colon 64.9% | SNB-75 CNS 72.8% | SNB-19 CNS 76.1% | U251 CNS 71.2% | PC-3 prostate 39.8% | SK-MEL-5 melanoma 60.5% | UACC-62 melanoma 73.3% | LOX IMVI melanoma 68.6% | SK-MEL-28 melanoma 82.3%

FC(F)(F)Sc1ccc(/C=C/c2cc(/C=C/c3ccc(SC(F)(F)F)cc3)n(-c3ccccc3)n2)cc1
inactive: HCT-15 colon 100% | HT29 colon 95.3% | SNB-75 CNS 82% | SNB-19 CNS 92.6% | U251 CNS 90.4% | PC-3 prostate 84.2% | SK-MEL-5 melanoma 98.3% | UACC-62 melanoma 84.5% | LOX IMVI melanoma 97.1% | SK-MEL-28 melanoma 109%

CCN1C(=O)N(c2ccccc2)C2NC(=S)N(/N=C/C=C/c3ccccc3)C21 (stereo not given)
active: HT29 colon 4.84% | SK-MEL-5 melanoma 3.14%
inactive: HCT-15 colon 12.6% | SNB-75 CNS 35.5% | SNB-19 CNS 22.6% | U251 CNS 13.9% | PC-3 prostate 14% | UACC-62 melanoma 20% | LOX IMVI melanoma 14.8% | SK-MEL-28 melanoma 60.1%

CN1CCN(c2ccc(/C=C/C(=O)c3ccc(O)cc3)cc2)CC1
inactive: HCT-15 colon 91.1% | HT29 colon 100% | SNB-75 CNS 85.6% | SNB-19 CNS 99.6% | U251 CNS 86.7% | PC-3 prostate 93.1% | SK-MEL-5 melanoma 94.1% | UACC-62 melanoma 92.7% | LOX IMVI melanoma 95.4% | SK-MEL-28 melanoma 98.8%

O=C(CCCOc1ccc(Br)cc1)Nc1ncc(Cc2ccc(F)cc2)s1
inactive: HCT-15 colon 38.6% | HT29 colon 49.1% | SNB-75 CNS 55% | SNB-19 CNS 76.5% | U251 CNS 80.4% | PC-3 prostate 72.9% | SK-MEL-5 melanoma 68.8% | UACC-62 melanoma 50.2% | LOX IMVI melanoma 64.6% | SK-MEL-28 melanoma 76.8%
